This excerpt belongs to a sample that is enriched for hits.
Tg IFNy HTS – blocks Toxoplasma gondii growth in the presence of IFN-gamma | Toxoplasma gondii growth in IFN-gamma-treated host cells; hits give low values | hit rate 3.8% among 69,000 | activity change, negative = inhibition, % (test concentration not listed); in the data active means activity change below about -70%, passing the limit was not always enough;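 further: host cells are HeLa cells infected with Toxoplasma gondii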
* hit, by the source's call; i = inactive; ! = not confirmed by another sample.

SMILES | Tg IFNy HTS
CCCCCCCCCCC(CO)CCCCCCCC (stereo not drawn) | 15
Cc1cnc(CNC(=O)c2nc(-c3cn(Cc4ccccc4)c(C)n3)n3ccccc23)cn1 | -2
COc1ccc2c(c1)NC1(CCN(C(=O)Nc3cc(Cl)ccc3OC)CC1)c1cccn1-2 | i
CCOC(=O)C1CCCN(C(=O)c2ccc(-c3csc(CC)n3)cc2)C1 (stereo not drawn) | -25
Cc1ccc2[nH]c(C(=O)O)c(CN3CC[C@@H]4CC[C@H](C3)N4C)c2c1 | 3
C=CCNC(=O)c1ccc(-c2ccccc2C(C)=O)cc1 | -16
CN1CCC2(CCN(C(=O)c3cc(C(F)(F)F)[nH]n3)CC2)C1 | -2
COc1ccc([C@@H]2C[C@H](OC(=O)CCn3c(=O)oc4ccccc43)C(=O)N2C)cc1 | -6
COC(=O)C(Cc1csc2ccc(Cl)cc12)NC(=O)c1ccc(C(F)(F)F)cc1 (stereo not drawn) | 47
CN1CCC2(CC1)N=C(c1ccccc1O)CC(c1ccccc1O)N2 (stereo not drawn) | 32
Fc1ccc(CN2CCO[C@H]3[C@H]2CC[C@H]3OCCCn2cccn2)cc1 | -94*
COCCC1CCCCN1C(=O)CN1C(=O)NC(=O)C1(C)C (stereo not drawn) | -6
Cc1oc(C2CCN(C(=O)Nc3ccc4c(c3)CCC4)CC2)nc1C(=O)N1CCOCC1 | 10
CC(C)C[C@@H](C(=O)N[C@H](C(=O)OC1CCCC1)c1ccccc1)[C@H](O)C(=O)NO | -85*
CCN1c2cc(C)ccc2-n2cccc2C12CCN(C(=O)Nc1ccccc1Br)CC2 | 39
O=C(O)CSc1nc2ccccc2n1Cc1ccccc1 | 13
Cc1oc2ncn3nc(C(C)NC(=O)CCc4ccccc4)nc3c2c1C (stereo not drawn) | 11
O=C(c1cccs1)N1N=C(c2ccc(Cl)cc2)CC1(O)C(F)(F)F (stereo not drawn) | -97*
O=C(Cn1ncc2c(N3CCCCCC3)ncnc21)NCc1ccc(F)cc1 | -99*
CC(C)(C)C1CCc2[nH]nc(C(=O)Nc3ccccc3OCc3ccccn3)c2C1 (stereo not drawn) | -79*
O=C(c1cc2cccnc2n(Cc2ccc(F)cc2)c1=O)N1CCN(c2ccc(F)cc2)CC1 | -95*
CC(=O)N1CCC(C(=O)NCc2ccccc2)(N(C(=O)c2ccc(C)cc2)c2cccc(F)c2)CC1 | -24
O=C(c1nc(-c2cccc(F)c2)n2c1CCCCC2)N1CCN(c2ncccn2)CC1 | 6
CC1CCN(c2ncnc3c2cnn3CC(=O)NCCCc2ccccc2)CC1 | 110
Cc1cc(C(=O)N2CC[C@@H]3C(=O)NCCO[C@@H]3C2)sc1C | -1
SMILES | Tg IFNy HTS
CO[C@H]1CC[C@H]2CCN(C)C(=O)CC3(CCCCC3)CN(C)C(=O)c3cccc(C#N)c3OC[C@H]1O2 | -15
Cc1oc(C(=O)O)cc1CSC(C)C(=O)O (stereo not drawn) | 0
C=CC(=O)Nc1cccc(Nc2nc(Nc3ccc(N4CCN(C(C)=O)CC4)cc3OC)ncc2C(F)(F)F)c1 | 2
CCc1nccn1CCCn1cc(C2CC=CCC2)nn1 (stereo not drawn) | -44
OC1(C(F)(F)F)CC(c2cccs2)=NO1 (stereo not drawn) | -61
C[C@H]1CN([C@@H](C)CO)C(=O)c2c(c3ccccc3n2C)-c2ccccc2CO[C@@H]1CN(C)C(=O)[C@H](Cc1ccccc1)N(C)C | 16
Cc1ccc(CN2CCC3(CC2)N=C(c2ccc(Br)cc2)C(=O)N3)c(C)c1 | 77
CC(C)(C)c1ccc(C23OC(=O)C4(CCCC4)C2OC(=O)C32CCCC2)cc1 (stereo not drawn) | -73*
CC(C)(C)NC(=O)N1CCCC(C(=O)c2ccc(C(F)(F)F)cc2)C1 (stereo not drawn) | -3
Cc1nc2c(c(=O)[nH]1)CCN(Cc1cccn1Cc1ccccc1F)C2 | 15
CC(=O)Oc1ccc(-c2csc(Nc3ncccn3)n2)cc1 | 208
Cc1c(N(C)C)c(=O)n(-c2ccccc2)n1C | 8
CCOc1ccc(S(=O)(=O)N(C)Cc2nc(-c3ccc(C)cc3)oc2C)cc1 | 3
COC(=O)CC1(C(=O)OC)Oc2ccc(Cl)cc2C(=O)N1c1ccc(F)cc1F (stereo not drawn) | -70*
O=C([C@@H]1CCS(=O)(=O)[C@H]2CN(Cc3ccc(F)cc3)C[C@@H]12)N1CCOCC1 | 10
COc1ccc(S(=O)(=O)N2CCC3(CC2)Nc2ccc(Cl)cc2-n2cccc23)cc1 | -52
C=C[C@H]1CN2CC[C@H]1C[C@@H]2[C@H](O)c1ccnc2ccc(OC)cc12 | -16
CS(=O)(=O)NC[C@H]1CCC[C@]2(CCN(CC3CCOCC3)C2)O1 | -1
Nc1[nH]c(=O)ncc1F | -79*!
COc1ccc(N2CC(NC(=O)C(=O)c3c(C)[nH]c4ccccc34)CC2=O)cc1 (stereo not drawn) | 2
COC(=O)c1c(NCc2ccccc2)c2cccc(Cl)c2[nH]c1=O | -55
